Reference: PMC7862700, “An all-to-all approach to the identification of sequence-specific readers for epigenetic DNA modifications on cytosine”

Legend:
Experiment in all cases: DAPPL (digital affinity profiling via proximity ligation, sequencing); 10 mM Tris-HCl pH 7.5, 50 mM NaCl, 1 mM DTT, 4% glycerol, room temperature, 30 min; GST-TFs on glutathione beads, 16-mer random dsDNA library, 0.1% formaldehyde crosslink after washing; high values mean tight binding
[1] = molecular target: T1, FLI1 (Homo sapiens, UniProt Q01543 1-452); settings: protein: recombinant; tags: N-terminal GST; dsDNA, one strand shown
T1 sequence: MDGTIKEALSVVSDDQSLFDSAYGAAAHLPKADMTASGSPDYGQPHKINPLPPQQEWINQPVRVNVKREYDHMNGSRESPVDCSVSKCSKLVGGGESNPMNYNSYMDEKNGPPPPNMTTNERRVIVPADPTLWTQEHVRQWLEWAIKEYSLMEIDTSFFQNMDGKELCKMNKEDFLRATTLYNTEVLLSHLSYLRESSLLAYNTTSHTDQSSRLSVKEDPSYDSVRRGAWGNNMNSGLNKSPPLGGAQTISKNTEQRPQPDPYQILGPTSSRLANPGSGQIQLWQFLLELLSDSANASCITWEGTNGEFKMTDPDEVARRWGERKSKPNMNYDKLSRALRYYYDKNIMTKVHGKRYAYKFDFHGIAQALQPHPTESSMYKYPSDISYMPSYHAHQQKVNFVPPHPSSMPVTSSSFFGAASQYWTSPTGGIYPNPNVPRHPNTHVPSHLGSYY
Procedure, shortened: (§1)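 Human transcription factors carrying a GST fusion were produced in yeast, bound to glutathione beads, tagged with DNA barcodes and pooled together with a tag-only sample. Each pool was held with 200 nmole of a random double-stranded 16-mer DNA library in Tris/NaCl/DTT/glycerol buffer for 30 min at room temperature, then washed, crosslinked in 0.1% formaldehyde, proximity-ligated with BsaI/T4 ligase (1 h, 37 °C), PCR-amplified and sequenced on an Illumina NextSeq500. Binding signal is the read frequency of each hexamer for a given factor divided by its frequency in the tag-only sample.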

[2] = molecular target: T2, ELK1 (Homo sapiens, UniProt P19419 1-428); settings: protein: recombinant; tags: N-terminal GST; dsDNA, one strand shown
T2 sequence: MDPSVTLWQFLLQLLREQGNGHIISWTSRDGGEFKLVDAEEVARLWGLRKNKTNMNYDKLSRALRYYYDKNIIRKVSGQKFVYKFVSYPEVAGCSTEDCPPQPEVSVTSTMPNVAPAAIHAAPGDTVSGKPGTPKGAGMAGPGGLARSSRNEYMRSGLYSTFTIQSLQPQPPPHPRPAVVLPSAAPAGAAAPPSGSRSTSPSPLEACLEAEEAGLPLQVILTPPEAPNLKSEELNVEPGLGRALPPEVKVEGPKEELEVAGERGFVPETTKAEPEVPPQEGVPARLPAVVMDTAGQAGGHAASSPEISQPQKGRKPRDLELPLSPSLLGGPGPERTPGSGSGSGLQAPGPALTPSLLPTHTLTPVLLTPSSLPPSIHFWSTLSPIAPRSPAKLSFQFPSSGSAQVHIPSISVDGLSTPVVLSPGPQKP
Procedure, shortened: as §1

[3] = molecular target: T3, GABPA (Homo sapiens, UniProt Q06546 1-454); settings: protein: recombinant; tags: N-terminal GST; dsDNA, one strand shown
T3 sequence: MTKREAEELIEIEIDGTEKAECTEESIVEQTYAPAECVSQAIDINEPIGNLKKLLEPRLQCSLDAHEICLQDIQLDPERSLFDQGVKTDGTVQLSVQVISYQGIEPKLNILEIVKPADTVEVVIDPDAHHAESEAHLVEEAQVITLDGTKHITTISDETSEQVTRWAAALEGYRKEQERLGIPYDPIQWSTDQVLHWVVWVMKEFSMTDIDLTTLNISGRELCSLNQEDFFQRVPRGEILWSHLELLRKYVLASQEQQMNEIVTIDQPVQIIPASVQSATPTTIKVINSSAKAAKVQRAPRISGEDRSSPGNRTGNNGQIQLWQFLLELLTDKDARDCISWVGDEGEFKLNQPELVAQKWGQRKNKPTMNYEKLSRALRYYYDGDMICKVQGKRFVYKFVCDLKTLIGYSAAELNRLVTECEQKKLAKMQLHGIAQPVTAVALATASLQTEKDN
Procedure, shortened: as §1

[4] = molecular target: T4, ERG (Homo sapiens, UniProt P11308 1-479); settings: protein: recombinant; tags: N-terminal GST; dsDNA, one strand shown
T4 sequence: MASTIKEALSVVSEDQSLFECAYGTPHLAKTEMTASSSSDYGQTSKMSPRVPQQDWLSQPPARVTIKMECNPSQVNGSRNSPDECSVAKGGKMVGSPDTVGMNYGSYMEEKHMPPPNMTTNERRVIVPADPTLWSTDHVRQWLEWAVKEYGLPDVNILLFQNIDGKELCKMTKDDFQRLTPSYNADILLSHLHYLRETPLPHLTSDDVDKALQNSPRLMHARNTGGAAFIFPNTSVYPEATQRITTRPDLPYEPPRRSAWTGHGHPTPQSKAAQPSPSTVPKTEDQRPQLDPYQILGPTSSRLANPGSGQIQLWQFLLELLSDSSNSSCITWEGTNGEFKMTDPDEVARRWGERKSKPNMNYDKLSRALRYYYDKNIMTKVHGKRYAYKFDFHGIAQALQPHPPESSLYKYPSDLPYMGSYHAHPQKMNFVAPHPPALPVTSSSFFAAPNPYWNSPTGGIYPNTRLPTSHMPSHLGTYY
Procedure, shortened: as §1

[5] = molecular target: ELF1 (Homo sapiens, UniProt P32519 1-619); settings: protein: recombinant; tags: N-terminal GST; dsDNA, one strand shown
Chain of ELF1 (P32519 whole entry): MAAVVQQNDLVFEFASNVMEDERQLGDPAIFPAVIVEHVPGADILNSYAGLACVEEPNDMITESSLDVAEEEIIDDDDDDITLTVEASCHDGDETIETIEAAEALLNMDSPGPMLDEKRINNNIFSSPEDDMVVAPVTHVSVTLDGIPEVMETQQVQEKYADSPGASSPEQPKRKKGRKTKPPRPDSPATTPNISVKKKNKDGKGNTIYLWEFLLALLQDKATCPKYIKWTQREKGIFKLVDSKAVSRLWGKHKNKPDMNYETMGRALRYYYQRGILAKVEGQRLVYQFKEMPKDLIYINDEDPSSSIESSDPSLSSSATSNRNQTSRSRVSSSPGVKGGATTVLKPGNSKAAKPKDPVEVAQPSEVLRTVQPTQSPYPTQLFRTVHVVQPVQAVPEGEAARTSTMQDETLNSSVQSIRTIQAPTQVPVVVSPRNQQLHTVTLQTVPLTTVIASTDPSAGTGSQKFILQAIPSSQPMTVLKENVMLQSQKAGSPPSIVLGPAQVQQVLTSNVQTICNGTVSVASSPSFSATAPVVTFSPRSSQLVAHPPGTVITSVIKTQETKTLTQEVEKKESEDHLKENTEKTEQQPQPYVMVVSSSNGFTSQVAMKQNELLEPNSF
Procedure, shortened: as §1

[6] = molecular target: T5, EHF (Homo sapiens, UniProt Q9NZC4 1-300); settings: protein: recombinant; tags: N-terminal GST; dsDNA, one strand shown
T5 sequence: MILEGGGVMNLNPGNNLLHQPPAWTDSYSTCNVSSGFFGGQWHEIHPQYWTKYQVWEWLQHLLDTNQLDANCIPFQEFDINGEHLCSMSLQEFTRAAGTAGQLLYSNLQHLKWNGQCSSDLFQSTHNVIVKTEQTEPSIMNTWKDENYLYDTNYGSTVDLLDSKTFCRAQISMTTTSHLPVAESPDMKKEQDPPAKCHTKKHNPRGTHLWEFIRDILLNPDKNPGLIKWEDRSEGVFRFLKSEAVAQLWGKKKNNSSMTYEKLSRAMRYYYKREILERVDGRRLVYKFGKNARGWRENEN
Procedure, shortened: as §1

[7] = molecular target: SPI1 (Homo sapiens, UniProt P17947 1-270); settings: protein: recombinant; tags: N-terminal GST; dsDNA, one strand shown
Procedure, shortened: as §1

[8] = molecular target: SPIB (Homo sapiens, UniProt Q01892 1-262); settings: protein: recombinant; tags: N-terminal GST; dsDNA, one strand shown
Chain of SPIB (Q01892 whole entry): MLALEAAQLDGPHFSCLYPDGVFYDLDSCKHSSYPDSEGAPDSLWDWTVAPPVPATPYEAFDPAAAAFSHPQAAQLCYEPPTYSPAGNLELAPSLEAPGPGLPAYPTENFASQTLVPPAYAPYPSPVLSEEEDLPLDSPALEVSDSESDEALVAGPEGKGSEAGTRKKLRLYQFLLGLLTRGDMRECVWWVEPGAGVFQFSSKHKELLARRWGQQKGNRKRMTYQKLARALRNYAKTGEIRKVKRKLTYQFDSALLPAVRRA
Procedure, shortened: as §1

[9] = molecular target: T6, ELK3 (Homo sapiens, UniProt P41970 1-407); settings: protein: recombinant; tags: N-terminal GST; dsDNA, one strand shown
T6 sequence: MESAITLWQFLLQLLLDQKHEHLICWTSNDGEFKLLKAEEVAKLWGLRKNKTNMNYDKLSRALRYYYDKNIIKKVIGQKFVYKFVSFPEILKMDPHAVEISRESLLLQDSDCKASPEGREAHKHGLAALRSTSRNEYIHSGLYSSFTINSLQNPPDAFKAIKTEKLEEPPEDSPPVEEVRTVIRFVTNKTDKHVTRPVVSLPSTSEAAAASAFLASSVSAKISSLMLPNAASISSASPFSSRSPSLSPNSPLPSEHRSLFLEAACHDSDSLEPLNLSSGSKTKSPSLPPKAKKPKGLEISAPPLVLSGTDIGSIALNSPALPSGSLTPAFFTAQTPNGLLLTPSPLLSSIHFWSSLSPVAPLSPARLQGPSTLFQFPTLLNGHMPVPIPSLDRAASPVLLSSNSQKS
Procedure, shortened: as §1

[10] = molecular target: T7, FEV (Homo sapiens, UniProt Q99581 1-238); settings: protein: recombinant; tags: N-terminal GST; dsDNA, one strand shown
T7 sequence: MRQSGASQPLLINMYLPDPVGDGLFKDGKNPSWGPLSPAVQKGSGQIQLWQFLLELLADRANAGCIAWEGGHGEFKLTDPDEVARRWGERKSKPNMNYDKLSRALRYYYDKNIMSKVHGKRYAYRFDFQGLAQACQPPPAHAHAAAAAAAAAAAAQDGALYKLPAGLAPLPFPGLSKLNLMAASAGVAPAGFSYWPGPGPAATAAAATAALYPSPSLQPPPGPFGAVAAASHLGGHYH
Procedure, shortened: as §1

[11] = molecular target: ETV5 (Homo sapiens, UniProt P41161 1-510); settings: protein: recombinant; tags: N-terminal GST; dsDNA, one strand shown
Chain of ETV5 (P41161 whole entry): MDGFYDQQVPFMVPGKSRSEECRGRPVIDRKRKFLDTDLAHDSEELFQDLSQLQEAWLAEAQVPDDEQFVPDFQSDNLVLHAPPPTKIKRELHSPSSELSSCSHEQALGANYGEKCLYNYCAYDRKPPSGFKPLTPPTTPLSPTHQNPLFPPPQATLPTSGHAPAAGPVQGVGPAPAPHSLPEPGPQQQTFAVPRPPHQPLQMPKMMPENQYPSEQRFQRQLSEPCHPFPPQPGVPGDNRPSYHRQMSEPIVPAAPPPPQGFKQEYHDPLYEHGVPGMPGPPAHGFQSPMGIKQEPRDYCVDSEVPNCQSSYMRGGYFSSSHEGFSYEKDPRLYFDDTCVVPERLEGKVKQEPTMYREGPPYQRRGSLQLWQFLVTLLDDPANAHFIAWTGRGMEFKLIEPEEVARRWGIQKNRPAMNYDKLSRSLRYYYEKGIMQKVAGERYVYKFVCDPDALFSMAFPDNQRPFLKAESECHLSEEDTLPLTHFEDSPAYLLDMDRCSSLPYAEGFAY
Procedure, shortened: as §1

[12] = molecular target: HSF1 (Homo sapiens, UniProt Q00613 1-529); settings: protein: recombinant; tags: N-terminal GST; chain copies: 3; dsDNA, one strand shown
Chain of HSF1 (Q00613 whole entry): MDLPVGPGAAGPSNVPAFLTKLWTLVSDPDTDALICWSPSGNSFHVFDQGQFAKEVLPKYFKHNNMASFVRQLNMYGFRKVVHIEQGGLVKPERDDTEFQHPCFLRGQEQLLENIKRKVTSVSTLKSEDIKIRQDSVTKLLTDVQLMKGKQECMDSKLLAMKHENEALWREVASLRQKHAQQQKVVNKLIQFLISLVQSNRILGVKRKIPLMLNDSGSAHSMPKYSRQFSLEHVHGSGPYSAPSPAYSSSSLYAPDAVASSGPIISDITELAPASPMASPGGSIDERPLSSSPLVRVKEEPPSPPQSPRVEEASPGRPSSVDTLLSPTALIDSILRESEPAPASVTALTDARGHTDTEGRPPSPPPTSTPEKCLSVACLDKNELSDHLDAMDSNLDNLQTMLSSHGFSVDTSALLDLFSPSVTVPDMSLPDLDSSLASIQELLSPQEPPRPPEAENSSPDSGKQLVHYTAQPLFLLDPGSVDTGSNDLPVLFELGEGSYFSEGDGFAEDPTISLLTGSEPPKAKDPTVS
Procedure, shortened: as §1

[13] = molecular target: T8, SPIC (Homo sapiens, UniProt Q8N5J4 1-248); settings: protein: recombinant; tags: N-terminal GST; dsDNA, one strand shown
T8 sequence: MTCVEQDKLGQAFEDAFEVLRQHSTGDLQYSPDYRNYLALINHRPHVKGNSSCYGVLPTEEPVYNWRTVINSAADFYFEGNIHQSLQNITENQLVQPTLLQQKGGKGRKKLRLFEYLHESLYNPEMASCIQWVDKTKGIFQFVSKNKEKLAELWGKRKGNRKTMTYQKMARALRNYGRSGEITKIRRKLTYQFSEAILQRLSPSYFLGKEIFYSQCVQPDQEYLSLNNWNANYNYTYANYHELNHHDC
Procedure, shortened: as §1

[14] = molecular target: ELF4 (Homo sapiens, UniProt Q99607 1-663); settings: protein: recombinant; tags: N-terminal GST; dsDNA, one strand shown
Chain of ELF4 (Q99607 whole entry): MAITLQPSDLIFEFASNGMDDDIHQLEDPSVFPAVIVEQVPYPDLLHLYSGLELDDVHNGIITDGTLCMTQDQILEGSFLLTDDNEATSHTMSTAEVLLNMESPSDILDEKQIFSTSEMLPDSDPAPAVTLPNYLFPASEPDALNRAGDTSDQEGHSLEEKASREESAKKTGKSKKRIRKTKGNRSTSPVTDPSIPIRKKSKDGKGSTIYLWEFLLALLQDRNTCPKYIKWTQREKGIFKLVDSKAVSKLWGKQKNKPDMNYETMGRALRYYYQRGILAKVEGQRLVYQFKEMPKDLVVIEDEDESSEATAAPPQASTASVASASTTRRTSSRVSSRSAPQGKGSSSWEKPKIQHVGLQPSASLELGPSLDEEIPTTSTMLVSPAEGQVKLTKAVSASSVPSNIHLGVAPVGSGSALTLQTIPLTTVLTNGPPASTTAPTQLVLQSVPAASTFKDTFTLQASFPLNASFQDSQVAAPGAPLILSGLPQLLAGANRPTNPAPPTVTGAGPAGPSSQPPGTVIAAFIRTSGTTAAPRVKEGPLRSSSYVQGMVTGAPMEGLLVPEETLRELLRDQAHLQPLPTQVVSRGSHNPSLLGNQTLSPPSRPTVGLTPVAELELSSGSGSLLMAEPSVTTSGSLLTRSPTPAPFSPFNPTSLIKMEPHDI
Procedure, shortened: as §1

[15] = molecular target: T9, ELK4 (Homo sapiens, UniProt P28324-2 1-405); settings: protein: recombinant; tags: N-terminal GST; dsDNA, one strand shown
T9 sequence: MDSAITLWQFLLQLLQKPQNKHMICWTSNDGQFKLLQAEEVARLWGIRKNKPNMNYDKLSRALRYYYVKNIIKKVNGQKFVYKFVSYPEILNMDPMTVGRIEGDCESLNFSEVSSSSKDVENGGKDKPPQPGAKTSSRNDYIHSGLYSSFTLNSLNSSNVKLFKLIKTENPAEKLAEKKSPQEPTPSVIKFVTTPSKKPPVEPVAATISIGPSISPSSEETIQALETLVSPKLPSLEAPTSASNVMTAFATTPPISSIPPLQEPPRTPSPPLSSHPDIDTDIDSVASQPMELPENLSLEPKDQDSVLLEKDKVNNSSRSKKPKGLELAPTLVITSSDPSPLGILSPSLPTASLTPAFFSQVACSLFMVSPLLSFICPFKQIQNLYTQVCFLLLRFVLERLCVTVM
Procedure, shortened: as §1

[16] = molecular target: T10, ELF3 (Homo sapiens, UniProt P78545 1-371); settings: protein: recombinant; tags: N-terminal GST; dsDNA, one strand shown
T10 sequence: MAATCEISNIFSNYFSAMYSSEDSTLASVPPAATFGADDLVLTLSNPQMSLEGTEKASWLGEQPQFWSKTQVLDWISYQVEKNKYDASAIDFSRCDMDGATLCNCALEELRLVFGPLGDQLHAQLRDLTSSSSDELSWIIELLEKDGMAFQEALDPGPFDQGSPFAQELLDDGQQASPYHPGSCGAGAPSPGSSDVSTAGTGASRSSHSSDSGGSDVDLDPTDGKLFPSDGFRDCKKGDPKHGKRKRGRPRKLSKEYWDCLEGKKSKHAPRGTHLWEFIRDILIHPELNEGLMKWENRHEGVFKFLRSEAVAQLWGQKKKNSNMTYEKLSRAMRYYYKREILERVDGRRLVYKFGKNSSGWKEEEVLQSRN
Procedure, shortened: as §1

[17] = molecular target: CRX (Homo sapiens, UniProt O43186 1-299); settings: protein: recombinant; tags: N-terminal GST; dsDNA, one strand shown
Chain of CRX (O43186 whole entry): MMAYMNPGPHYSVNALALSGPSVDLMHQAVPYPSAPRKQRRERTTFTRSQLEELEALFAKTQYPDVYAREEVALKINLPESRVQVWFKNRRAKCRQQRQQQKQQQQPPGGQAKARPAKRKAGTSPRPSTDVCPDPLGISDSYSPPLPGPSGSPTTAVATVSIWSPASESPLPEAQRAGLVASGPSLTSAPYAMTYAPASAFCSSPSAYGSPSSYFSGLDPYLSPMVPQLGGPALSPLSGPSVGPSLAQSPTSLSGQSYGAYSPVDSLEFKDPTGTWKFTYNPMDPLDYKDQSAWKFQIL
Procedure, shortened: as §1

[18] = molecular target: ETV1 (Homo sapiens, UniProt P50549 1-477); settings: protein: recombinant; tags: N-terminal GST; dsDNA, one strand shown
Chain of ETV1 (P50549 whole entry): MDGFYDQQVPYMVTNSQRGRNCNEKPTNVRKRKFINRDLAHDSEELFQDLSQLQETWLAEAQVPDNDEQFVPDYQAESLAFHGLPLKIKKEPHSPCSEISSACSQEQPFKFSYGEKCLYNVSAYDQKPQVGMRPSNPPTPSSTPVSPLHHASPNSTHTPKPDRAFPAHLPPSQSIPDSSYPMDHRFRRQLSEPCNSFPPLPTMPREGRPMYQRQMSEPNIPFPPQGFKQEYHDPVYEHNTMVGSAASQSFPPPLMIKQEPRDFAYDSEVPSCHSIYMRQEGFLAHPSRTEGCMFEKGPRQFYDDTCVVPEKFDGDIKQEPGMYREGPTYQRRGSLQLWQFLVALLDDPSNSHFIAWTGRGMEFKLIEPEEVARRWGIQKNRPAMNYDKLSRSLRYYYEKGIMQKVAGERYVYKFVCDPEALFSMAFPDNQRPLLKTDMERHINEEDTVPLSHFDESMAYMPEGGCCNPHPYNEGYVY
Procedure, shortened: as §1

## AGCCTC
[1]
  binding signal: 1.39 fold enrichment (6-mer frequency, TF over GST control)
[2]
  binding signal: 1.3 fold enrichment (6-mer frequency, TF over GST control)
[3]
  binding signal: 1.31 fold enrichment (6-mer frequency, TF over GST control)
[4]
  binding signal: 1.21 fold enrichment (6-mer frequency, TF over GST control)
[5]
  binding signal: 1.25 fold enrichment (6-mer frequency, TF over GST control)
[6]
  binding signal: 1.13 fold enrichment (6-mer frequency, TF over GST control)
[7]
  binding signal: 1.26 fold enrichment (6-mer frequency, TF over GST control)
[8]
  binding signal: 1.07 fold enrichment (6-mer frequency, TF over GST control)
[9]
  binding signal: 1.21 fold enrichment (6-mer frequency, TF over GST control)
[10]
  binding signal: 1.27 fold enrichment (6-mer frequency, TF over GST control)
[11]
  binding signal: 1.27 fold enrichment (6-mer frequency, TF over GST control)
[12]
  binding signal: 1.3 fold enrichment (6-mer frequency, TF over GST control)
[13]
  binding signal: 1.25 fold enrichment (6-mer frequency, TF over GST control)
[14]
  binding signal: 1.36 fold enrichment (6-mer frequency, TF over GST control)
[15]
  binding signal: 1.13 fold enrichment (6-mer frequency, TF over GST control)
[16]
  binding signal: 1.22 fold enrichment (6-mer frequency, TF over GST control)
[17]
  binding signal: 1.33 fold enrichment (6-mer frequency, TF over GST control)
[18]
  binding signal: 1.13 fold enrichment (6-mer frequency, TF over GST control)
